In paper PMC5540273 (PLoS ONE, 2017):

What follows are compounds tested on BTK. Details: concentration: 1 μM, replicates: in singlicate; n = 1.
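Further: KINOMEscan kinase panel screen.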

With `CN1C(=O)C(Nc2ccc(Cl)c(C(=O)O)c2)=C(c2ccc(Cl)cc2)C1=O` [SB-404290] as the compound, how does the “%Inh” value read?
Its value is 0%.

How did the “%Inh” value turn out when `Cc1cccc(-c2nc(-c3ccc(S(C)(=O)=O)cc3)sc2-c2ccnc(NCCc3ccccc3)c2)c1` was run?
Its value is 0%.

For `COc1cccc(-c2cc(-c3c[nH]nc3-c3ccccn3)ccn2)c1` [GW680338], which “%Inh” value is on record?
The value was 0%.

With `Cl.NC(=O)c1cccc(Nc2nccc(Nc3ccc(Oc4cccc(Cl)c4)c(Cl)c3)n2)c1` [GW659008] as the compound, how does the “%Inh” value read?
Its value is 0%.

How did the “%Inh” value turn out when `Cn1ccc2ncnc(Oc3ccc(NC(=O)Nc4ccccc4)cc3)c21` was run?
The value was 0%.

`Cc1ccc(C(=O)Nc2ccc(Nc3ccnc4cc(-c5ccccn5)ccc34)cc2O)cc1.Cl` [GW440146] was tested. Which “%Inh” value did it give?
The value was 46%.

Which “%Inh” value does the source give for `Cc1c(O)cccc1Nc1ccnc2ccc(C(F)(F)F)cc12.Cl` [GW466413] here?
Its value is 0%.

For `CC(C)(C)c1ccc(C(=O)Nc2cn3cc(-c4cccnc4)ccc3n2)cc1`, which “%Inh” value is on record?
Its value is 0%.

With `CC1=C(C(=O)Nc2cc3cn[nH]c3cc2F)C(c2ccc(C(F)(F)F)cc2)CC(=O)N1` (stereo not shown) [GSK429286] as the compound, how does the “%Inh” value read?
The value was 0%.

How did the “%Inh” value turn out when `Cl.c1ccc(-c2n[nH]cc2-c2ccnc(-c3ccc(CN4CCOCC4)cc3)c2)nc1` [GW776245] was run?
The value was 0%.

How did the “%Inh” value turn out when `Cc1cccc(-c2cc(Nc3ccncc3)c3ccccc3n2)n1` [GSK223675] was run?
Its value is 0%.

For `Cc1cccc(-c2nc(Nc3ccncc3)c3ccccc3n2)n1` [GW855857], which “%Inh” value is on record?
The value was 0%.

For `COc1ccc2nc(-c3cccc(C)n3)nc(Nc3ccncc3)c2c1` [GSK204919], which “%Inh” value is on record?
Its value is 0%.
